PMC7819943, “Rice protein-binding microarrays: a tool to detect cis-acting elements near promoter regions in rice”
In all, about 68,000 sequences were measured (“fluorescence intensity (a.u.)”: median about 9,100, highest 2% from about 16,000 on). The entries come from a sample that favours the highest values as a whole.

Molecular target: OsWRKY34 (Oryza sativa, UniProt Q0JBA9 1-250)
Assay: protein-binding microarray (RPBM); PBS, 2% BSA, 51.3 ng/ul salmon testes DNA, 50 uM zinc acetate, 200 nM TF, 25 C, 1 h; high values mean tight binding
Settings: protein: recombinant; tags: N-terminal polyhistidine and DsRed monomer fusion (pET32a); label: CyDye5-dUTP incorporated in the synthesized complementary strand; 3' TTTTT single-stranded linker to array surface; dsDNA, one strand shown
Outline: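 Binding signal is reported as fluorescence intensity per feature (arbitrary units) from an Axon 4000B scanner. Incubation used 200 nM of each Ni–NTA-purified, N-terminally polyhistidine- and DsRed-fused transcription factor from E. coli BL21-CodonPlus on a double-stranded custom Agilent array for 1 h at 25 °C, with 50 µM zinc acetate in the buffer, followed by washing.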

Sequence of OsWRKY34 (Q0JBA9 entry or part of it): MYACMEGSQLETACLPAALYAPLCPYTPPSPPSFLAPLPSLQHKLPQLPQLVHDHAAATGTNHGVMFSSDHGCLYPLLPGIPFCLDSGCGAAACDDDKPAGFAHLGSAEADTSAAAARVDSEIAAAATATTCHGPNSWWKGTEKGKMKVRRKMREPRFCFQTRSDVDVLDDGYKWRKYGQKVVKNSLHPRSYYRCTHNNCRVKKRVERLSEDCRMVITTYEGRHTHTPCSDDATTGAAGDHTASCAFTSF

Sequence	binding signal
CGCATCTCGTTTTCTCTTTATTTGTTTCTTCTTTCGCTTTCGGAGTCACCTAGTGCAG	13800 fluorescence intensity (a.u.)
CTGAAGTGAGGGAGGGGAGGAGGTGGTGGTGGTGGGGAAGCGGAGTCACCTAGTGCAG	15600 fluorescence intensity (a.u.)
ACCATGTTGACTTTTTGCACATTTATAGAATCTTTTGGTACGGAGTCACCTAGTGCAG	21800 fluorescence intensity (a.u.)
ATTGAGATAGAGGGAGTGGTTGGGATGGTGAAGTTGCTATCGGAGTCACCTAGTGCAG	9450 fluorescence intensity (a.u.)
TTCAAAATGTTTGACACCGTTGACTTTTTAACACATGATCCGGAGTCACCTAGTGCAG	32400 fluorescence intensity (a.u.)
CTCCCTCCTTTTCTAAATGTTTGACACCATTGACTTTTTTCGGAGTCACCTAGTGCAG	8470 fluorescence intensity (a.u.)
CATATGTTTACACCCAAATTTGGCACCTAGGATTAAAATACGGAGTCACCTAGTGCAG	8350 fluorescence intensity (a.u.)
AGTTGGCTATAATATATTTCTTCTCTCTCTATCTCTCATTCGGAGTCACCTAGTGCAG	17700 fluorescence intensity (a.u.)
AGATTTGACTATCCTGCTGGAATCCGGTAACAATTTTTCACGGAGTCACCTAGTGCAG	9560 fluorescence intensity (a.u.)
CATGTCCAACTTTAATTGTTCGTCTTTTTTTTGAAAAAACCGGAGTCACCTAGTGCAG	8630 fluorescence intensity (a.u.)
CCCTCTCTCTATTTAAGCAAGCACATTCTCCTCTTCTTCTCGGAGTCACCTAGTGCAG	8240 fluorescence intensity (a.u.)
GGTTGTAATCTATAGGGGTCCTTGTATAGAAATATCGTTTCGGAGTCACCTAGTGCAG	8880 fluorescence intensity (a.u.)
CCGGTCGTTTCCCGTATTGTTGGCATATATGTACACGGAGCGGAGTCACCTAGTGCAG	8030 fluorescence intensity (a.u.)
GCGGTGGCGGTTGGGGTGGCGAGTGGGGAGGAGGAGGCGGCGGAGTCACCTAGTGCAG	18900 fluorescence intensity (a.u.)
CCAATTTCTCTCTCCACATCTCTCTGTGTTTCTTTTATTTCGGAGTCACCTAGTGCAG	9680 fluorescence intensity (a.u.)
GGGCGGAGGCGGGGATCGCGGCGGGAGGGGTGGATCCATGCGGAGTCACCTAGTGCAG	17400 fluorescence intensity (a.u.)
CAACGAGGAGCGATGCATATCTAGCAGTTTTGTTTTTCATCGGAGTCACCTAGTGCAG	8420 fluorescence intensity (a.u.)
CGCAACCCCAAGCACTGGTGTTCTACATTCAATCAATCATCGGAGTCACCTAGTGCAG	38500 fluorescence intensity (a.u.)
CCACTGACTACTGATGGGTGTGTTGATAGTGTTTTGTCAGCGGAGTCACCTAGTGCAG	8870 fluorescence intensity (a.u.)
ATCCATCCGAGCTCTCTCTCTCTCTCTGTCTTCTCTCTACCGGAGTCACCTAGTGCAG	10700 fluorescence intensity (a.u.)
CCGTTGACTTTTTAGTACATGTTTAACCGTTCGTCTTATTCGGAGTCACCTAGTGCAG	38600 fluorescence intensity (a.u.)

Sequence	binding signal
GTGGGTGGTGGTTTTTTTTTCCTTTTTCCTGGTTACGACCCGGAGTCACCTAGTGCAG	23700 fluorescence intensity (a.u.)
ATACTCGAGATGGGCGCTTGGTACTTGCATGTTTCCATTCCGGAGTCACCTAGTGCAG	8680 fluorescence intensity (a.u.)
GGGGAGGGAAGGGATGGATCGGATGCGGGTTCGGGCGGTTCGGAGTCACCTAGTGCAG	8910 fluorescence intensity (a.u.)
GGGGTATGAAATGTTTTTTTTTTCCTTTACGTTTCTTTTTCGGAGTCACCTAGTGCAG	15400 fluorescence intensity (a.u.)
GGTTGGTGCTGTATTGTTTGAGGGGAGGGGATTCCATTTTCGGAGTCACCTAGTGCAG	47400 fluorescence intensity (a.u.)
GCTCCATCTCTCGTCTCGCGCTTCACTCCACATCTGTTTCCGGAGTCACCTAGTGCAG	18300 fluorescence intensity (a.u.)
CTGGCGAGCAGAGCAGGGGAGGGGAGGGGAGGGGATCGGGCGGAGTCACCTAGTGCAG	14200 fluorescence intensity (a.u.)
GCTCTTTGGCCTGCTTCAGCCTTCAGCTTCTCCATGGTTTCGGAGTCACCTAGTGCAG	10700 fluorescence intensity (a.u.)
TTTGACGCCGTTGACTTTTTTAAAAATGTTTGACCGTTCACGGAGTCACCTAGTGCAG	25100 fluorescence intensity (a.u.)
TAGTATATACATGGGTGTTTGGGAGAGAGGGGCTAAACTTCGGAGTCACCTAGTGCAG	9540 fluorescence intensity (a.u.)
TATATATATGTGTGTGTGTGTGTGTGTGTGTGTGTGTGTGCGGAGTCACCTAGTGCAG	10100 fluorescence intensity (a.u.)
TTGTTTGCACCGGTTTTGACAGTTCAGGGATCGGTTGTATCGGAGTCACCTAGTGCAG	8200 fluorescence intensity (a.u.)
TGACATTTAAATTCTGTTTCTCTCTTTGTGTTTTAGTTCCCGGAGTCACCTAGTGCAG	9720 fluorescence intensity (a.u.)
GTCTTTTCTTCAAGGTTATCTTTTTTGTCCCTTTTTTATTCGGAGTCACCTAGTGCAG	15200 fluorescence intensity (a.u.)
CATCTGATCGGCATCGGCATCGTCCTCGTCCTCGGCATCACGGAGTCACCTAGTGCAG	9990 fluorescence intensity (a.u.)
AAGACATGTGAATTTTGGTGGGATGTGGATGGGGAATTGACGGAGTCACCTAGTGCAG	9840 fluorescence intensity (a.u.)
GGTAAAATATGTGCTAAAAAGTCAACGGTGTCAAACATTTCGGAGTCACCTAGTGCAG	14400 fluorescence intensity (a.u.)
TGACTTTTTCTCACATGTTTGACCATTCGTCTTATTCAAACGGAGTCACCTAGTGCAG	10900 ± 914 fluorescence intensity (a.u.)
TGCCCGACTTGGCTTTCTCCTCCTCTCTCCTCCCGCAACCCGGAGTCACCTAGTGCAG	8600 fluorescence intensity (a.u.)
TTCACAGTGTAGTTGTTTTATTTAGCCAGTATTTTTTTTTCGGAGTCACCTAGTGCAG	8820 fluorescence intensity (a.u.)
GCATTCGTTTCAGGCTGTTCCCAACCTCTCTCCCTTGTTTCGGAGTCACCTAGTGCAG	12000 fluorescence intensity (a.u.)

Sequence	binding signal
GATGCCTGCCAATCTGCCATGCCATTATATCTGCAGTTCTCGGAGTCACCTAGTGCAG	12000 fluorescence intensity (a.u.)
AGCTTTCACCTCATTAAGACCGGTATCTGTTGAGACTTGACGGAGTCACCTAGTGCAG	8860 fluorescence intensity (a.u.)
GTCGGCGTCGGCGTCGGCGTCGGCGGGCGGGAGGCGGGAGCGGAGTCACCTAGTGCAG	8650 fluorescence intensity (a.u.)
TTGTTTTCTACTCCTAATACTCTTTTGTCTGTCTCATCTGCGGAGTCACCTAGTGCAG	12400 fluorescence intensity (a.u.)
CGGTGGTGGTGGATGCTGGCGCTGGCGGTGGGCGCGAGCTCGGAGTCACCTAGTGCAG	10100 fluorescence intensity (a.u.)
TTGTGAGTGTGTATGTGTTTATGGTGTGTAATTTTTTTTACGGAGTCACCTAGTGCAG	9320 fluorescence intensity (a.u.)
CTTCTTCCATCCAACCCATTGCATGGTGTATTTTCCATATCGGAGTCACCTAGTGCAG	8320 fluorescence intensity (a.u.)
TAATATTTCTTGCGGTGGGTTGGATTGATATCGATTGTTTCGGAGTCACCTAGTGCAG	17600 fluorescence intensity (a.u.)
CACTTACACTTTCATTTTCGCTTCATGTAAAATAGTCAACCGGAGTCACCTAGTGCAG	8980 fluorescence intensity (a.u.)
TTTACATATCTATCTTTTTTTTTTGTTTTTTCTCGCTTTTCGGAGTCACCTAGTGCAG	8460 fluorescence intensity (a.u.)
CGATACTTTCATGGGTGGGTCCTATGTTGCACGGTTGGTTCGGAGTCACCTAGTGCAG	22900 fluorescence intensity (a.u.)
CGGCTAGGGTTTGTTTTTCTTTTCTTTTTTTCCTTTTCTTCGGAGTCACCTAGTGCAG	14300 fluorescence intensity (a.u.)
TTTGTTGGTTGGTTTGACCCTTCCTAATCCTACCTTTGGTCGGAGTCACCTAGTGCAG	8160 fluorescence intensity (a.u.)
GCCTTTTTAACTTGTGCGACCGGTGTTCCGGGATTTTGGGCGGAGTCACCTAGTGCAG	10900 fluorescence intensity (a.u.)
CCCCAACCCGCCGCCAGCCACCGAGCTCGCCACCGTCTCCCGGAGTCACCTAGTGCAG	8970 fluorescence intensity (a.u.)
CTCCCTCTGTTTCAAAATATTTGACACTGTTGACTTTTTACGGAGTCACCTAGTGCAG	11000 fluorescence intensity (a.u.)
CGCTCGGCGGTGAGGTGGAGGTGGAGGTGGGTGGGAGATGCGGAGTCACCTAGTGCAG	12900 fluorescence intensity (a.u.)
AATGTTAACGGTGCATGTGGTTGGTTGATTTGATTAGTGACGGAGTCACCTAGTGCAG	15300 fluorescence intensity (a.u.)
CGCAATCCACTTTCTCTCGCCAAGTCGTCGTCCATCCGATCGGAGTCACCTAGTGCAG	9020 fluorescence intensity (a.u.)
GAGCTCCTGTTGGTCGGGGACGTTTCGCGTTGGTTCCTCTCGGAGTCACCTAGTGCAG	12000 fluorescence intensity (a.u.)
CAAACATGTGCTAAAAAGTCAACGGTGTCAACCATTTTGACGGAGTCACCTAGTGCAG	11600 fluorescence intensity (a.u.)

Sequence	binding signal
ACGTCCAAATCACATTATATCAGTTCCTGTTTGTAACCGCCGGAGTCACCTAGTGCAG	8550 fluorescence intensity (a.u.)
AGCGATACTCTACTGCTACCTTGTCCCAACATGCTGGGCTCGGAGTCACCTAGTGCAG	8260 fluorescence intensity (a.u.)
CCGTTGACTTTTTAGTACGTGTTTGACCATTCGTCTTATTCGGAGTCACCTAGTGCAG	32300 ± 947 fluorescence intensity (a.u.)
GCACCCCTGTTTTCTCAGCGATCATGGCTGTAATACTGAACGGAGTCACCTAGTGCAG	8070 fluorescence intensity (a.u.)
TTCATCCCCTAACCCTTTCTTTGTTCATCTTGTTCTTCCTCGGAGTCACCTAGTGCAG	9970 fluorescence intensity (a.u.)
CTTTCCTTGCGCTGTTCTTCGCTTCATCCATCCATCAGCTCGGAGTCACCTAGTGCAG	10800 fluorescence intensity (a.u.)
ACACTGCCACTCTCTCCCTAGGCCTATAAATACCACCAGTCGGAGTCACCTAGTGCAG	8340 fluorescence intensity (a.u.)
CCCGTTGACCCAAATTTTCGTTCTCCTCACCGAGTATAGTCGGAGTCACCTAGTGCAG	17200 fluorescence intensity (a.u.)
AAATATACAACTCTTGGACGCCCTTACATCTCTCCATTGTCGGAGTCACCTAGTGCAG	8230 fluorescence intensity (a.u.)
GCCACTCCTGACGTCAGCGTTGACTCGGTCAAACCCATCGCGGAGTCACCTAGTGCAG	19300 fluorescence intensity (a.u.)
CGGCGGCGGTGGTGGGGAGGAGGAGGGCCAGCGGCAGCAACGGAGTCACCTAGTGCAG	17500 fluorescence intensity (a.u.)
TTTTTAATAGATGACGCCGTTGACTTTTTCTCACATGTTTCGGAGTCACCTAGTGCAG	34300 fluorescence intensity (a.u.)
TCCGGTTCGTTATTTTTATTTTTCTCAGGGAAAAAAAATCCGGAGTCACCTAGTGCAG	8060 fluorescence intensity (a.u.)
CTTCTGTCATATCACCTTGCCGCTGCTTCTGATCATCTCCCGGAGTCACCTAGTGCAG	8670 fluorescence intensity (a.u.)
GAGGGAGGGAGGGAGGGAGACCGCGAGTGTGAGTGACTGCCGGAGTCACCTAGTGCAG	10200 fluorescence intensity (a.u.)
AGTTACTGAGTTAGACGTCTCAAGCTGTGTCGTGGAATAACGGAGTCACCTAGTGCAG	8700 fluorescence intensity (a.u.)
TTAACCACAGTGCCGTTCTCTAGCCACCATCTCAGCAGCACGGAGTCACCTAGTGCAG	8220 fluorescence intensity (a.u.)
GGCGATCCGGCTTAACTACTTTGTTTGTTTCTCTGTGCAACGGAGTCACCTAGTGCAG	8480 fluorescence intensity (a.u.)
TCGAAATATTTGACACCGTTGACTTTTTAGCACATGTTTGCGGAGTCACCTAGTGCAG	35300 fluorescence intensity (a.u.)
GTTGGGAAGGAAAGGGAGGGGTTGGTGCTCTCCTCCTCTTCGGAGTCACCTAGTGCAG	9740 fluorescence intensity (a.u.)
TTGGGAGGGAGAGTGGTAAAGGGTGCTGGGGCTTTGGCTGCGGAGTCACCTAGTGCAG	8840 fluorescence intensity (a.u.)
